Over roughly 39,000 sequences, “fluorescence intensity (a.u.)” has its median near 4,300; the highest 2% begin near 39,000. This excerpt belongs to a sample that is enriched for the highest values.

The assay addresses T1, OsSMF1 (Oryza sativa, UniProt Q6ZLB0 1-436).
T1 sequence: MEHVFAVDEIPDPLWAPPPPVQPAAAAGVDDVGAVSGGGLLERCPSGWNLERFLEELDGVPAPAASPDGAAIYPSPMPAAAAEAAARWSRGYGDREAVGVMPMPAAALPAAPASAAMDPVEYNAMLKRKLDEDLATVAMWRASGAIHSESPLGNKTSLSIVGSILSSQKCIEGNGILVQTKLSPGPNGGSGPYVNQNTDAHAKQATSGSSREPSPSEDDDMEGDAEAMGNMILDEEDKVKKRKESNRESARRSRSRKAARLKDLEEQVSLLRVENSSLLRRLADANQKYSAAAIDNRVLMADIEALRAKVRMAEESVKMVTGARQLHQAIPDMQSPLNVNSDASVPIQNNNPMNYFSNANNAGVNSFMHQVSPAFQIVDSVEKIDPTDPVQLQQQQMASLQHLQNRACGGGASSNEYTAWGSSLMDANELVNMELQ
Nature of the assay: protein-binding microarray (RPBM); PBS, 2% BSA, 51.3 ng/ul salmon testes DNA, 50 uM zinc acetate, 200 nM TF, 25 C, 1 h; high values mean tight binding. The settings on record: protein: recombinant; tags: N-terminal polyhistidine and DsRed monomer fusion (pET32a); chain copies: 2; label: CyDye5-dUTP incorporated in the synthesized complementary strand; 3' TTTTT single-stranded linker to array surface; dsDNA, one strand shown. In a few lines: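 Using Ni–NTA, transcription factors fused N-terminally to polyhistidine and DsRed were purified after expression in E. coli BL21-CodonPlus. These were incubated at 200 nM with a blocked, double-stranded custom Agilent array for 1 h at 25 °C in a buffer containing 50 µM zinc acetate, and the array was washed. The binding signal is per-feature fluorescence intensity (arbitrary units) on an Axon 4000B scanner.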
Consider “CCTACCACTGTTGAGTAACCACGTCTTTCGACGTATGCAGCGGAGTCACCTAGTGCAG”, for which the binding signal is 6930 fluorescence intensity (a.u.). In the case of “GCGGTCGGGCCGGCCCAGGAAATACCAGGCGACGTGGCGGCGGAGTCACCTAGTGCAG”, the binding signal was 8410 fluorescence intensity (a.u.). In the case of “ACTGACATCGAGGCCCCACGTGTCAGTGACCCAGTTCTTTCGGAGTCACCTAGTGCAG” it was 13400 fluorescence intensity (a.u.). Regarding “TAAACTCTTTCTGTGAGTCAGCACAATAGCCCATCGTGCCCGGAGTCACCTAGTGCAG”, the binding signal is 18700 fluorescence intensity (a.u.). Take “ACTTCACCAGTTCACCACCGTGGCACTCCCTGGGACTGAACGGAGTCACCTAGTGCAG”: the binding signal was 3640 fluorescence intensity (a.u.).

Regarding “GAGGACATGCATGTGCAAGGGGAGCAGGTGGGGTAAAATGCGGAGTCACCTAGTGCAG”, the binding signal was 45500 fluorescence intensity (a.u.). Take “GTGCGGATGGGGAGGTGTGGTGGAAGGGTGGACAGTGGAGCGGAGTCACCTAGTGCAG”: the binding signal is 3410 fluorescence intensity (a.u.). As for “TTGGGAGGGAGAGTGGTAAAGGGTGCTGGGGCTTTGGCTGCGGAGTCACCTAGTGCAG”, the binding signal is 4250 fluorescence intensity (a.u.). In the case of “TTTGCCACTGTCCTACTAGATCTTGGTCTTATTTGAGAAGCGGAGTCACCTAGTGCAG” it was 3550 fluorescence intensity (a.u.); in that of “TATGACATGTGGGCCAACTGCCAAGCAGCCTTACTTGACGCGGAGTCACCTAGTGCAG”, 3360 fluorescence intensity (a.u.). The same measure for “TCTGCAAGCACCAACGAGAAGCCACAAATGTTCACATCACCGGAGTCACCTAGTGCAG”: 3610 fluorescence intensity (a.u.); for “TTAATAATAGCCATGTGCGTCATTAGACGGTAGTACGATCCGGAGTCACCTAGTGCAG”: 5910 fluorescence intensity (a.u.). In the case of “CAAGGGAGCTGGTAACACTCATCATTTCCGTTCTTCAAATCGGAGTCACCTAGTGCAG” it was 3250 fluorescence intensity (a.u.); in that of “AAAATTTAATACGACGAATGTTCAAACGGTGCAAGCAAAACGGAGTCACCTAGTGCAG”, 45000 fluorescence intensity (a.u.); in that of “GTATATGCGTCATGTGCGTCTTCCCTGTCACGAGTGCGTGCGGAGTCACCTAGTGCAG”, 7200 fluorescence intensity (a.u.). Turning to “CTTAAAGCAGTTTGACTTTGACCAAAGTCAAAACGTCTTACGGAGTCACCTAGTGCAG”, the binding signal is 40600 fluorescence intensity (a.u.). The same measure for “AGGTTGGTGATTCAGAGATGTCGAGACGTGTGTTCTTTTGCGGAGTCACCTAGTGCAG”: 4270 fluorescence intensity (a.u.); for “ATCACATCAAAACTTTTCTACACATATAAACTTCTAACTTCGGAGTCACCTAGTGCAG”: 27400 fluorescence intensity (a.u.).

Turning to “CATGCTATGTGCTCAAAGGGCAACGGTCGACGTGTGCCTTCGGAGTCACCTAGTGCAG”, the binding signal is 4110 fluorescence intensity (a.u.). “GGTGATTGCATTTGCTGATGTCAGGTATGCCTATTATATTCGGAGTCACCTAGTGCAG”: the binding signal was 14700 fluorescence intensity (a.u.). Regarding “AATATGGATTATTACCAAGAATTTATCCGTTGTTTTGCTACGGAGTCACCTAGTGCAG”, the binding signal was 40700 fluorescence intensity (a.u.). With “GAGAGAATCTTGGAACGATTAGTAGTACATAAAGTAGAATCGGAGTCACCTAGTGCAG”, the binding signal was 3650 fluorescence intensity (a.u.).

On to “GACTTAACTTTAGTCCCTGTATTTAGACACTAATTTAGAGCGGAGTCACCTAGTGCAG”, for which the binding signal was 65500 fluorescence intensity (a.u.).

With “CTATTAGAATATTTTATAATAGTTAATAGTTAATTAATTACGGAGTCACCTAGTGCAG”, the binding signal is 39700 fluorescence intensity (a.u.). In the case of “ATGAAAGGGAATGTGTGGTGGAGGAGGTGGCTGAGAGATTCGGAGTCACCTAGTGCAG”, the binding signal was 3340 fluorescence intensity (a.u.).

“GCGAGCGGCCAACTGGGAAGGCGGTGGTGAGGACATCGTGCGGAGTCACCTAGTGCAG”: the binding signal was 5400 fluorescence intensity (a.u.). The same measure for “GTCCAGCCTCCTCCTCCGCTGACCTCCTCGCGGTCTTCTCCGGAGTCACCTAGTGCAG”: 4520 fluorescence intensity (a.u.); for “GATGTGACGTGATGTGATGGAAAGTTGGGAGTTGGGGAAACGGAGTCACCTAGTGCAG”: 6040 fluorescence intensity (a.u.). The same measure for “ATAGTTGTGATTAGATTGTGACGTACACAATGAGTATGCACGGAGTCACCTAGTGCAG”: 5250 fluorescence intensity (a.u.); for “TTCCAACCCGCCCCGTGTGCTGACGTGGCAGCCATGTTGGCGGAGTCACCTAGTGCAG”: 19300 fluorescence intensity (a.u.); for “TGTATTTGCTACCGTTTTCCAATATGTACCGTCATGTTTCCGGAGTCACCTAGTGCAG”: 3920 fluorescence intensity (a.u.). Take “TGAAACGGAGGGAGTATTATTAATATCTTAAGATGGACGACGGAGTCACCTAGTGCAG”: the binding signal was 6690 fluorescence intensity (a.u.).

As to “GATCGACGGCGACGCCCCTGGAAGGAGCGGAATAGACCACCGGAGTCACCTAGTGCAG”, the binding signal was 46700 fluorescence intensity (a.u.). The same measure for “ATATTATATTAAATTTGTAGTTTTACGATAATATGGTAAACGGAGTCACCTAGTGCAG”: 25400 fluorescence intensity (a.u.).

Turning to “ATGATTTATTATGTTCTGCCCTTCTTTGTTGTGACAAAGTCGGAGTCACCTAGTGCAG”, the binding signal is 3900 fluorescence intensity (a.u.). Regarding “CTTAGTCGCCATTTTCTTCCCATATCCACGCGCCACGTGGCGGAGTCACCTAGTGCAG”, the binding signal is 25100 fluorescence intensity (a.u.).

On to “TGTTTGGACATATGCATGGAGCATTAAATGTGGATGAAAACGGAGTCACCTAGTGCAG”, for which the binding signal is 4350 fluorescence intensity (a.u.). In the case of “GCTATTTATCTCATATGATGTCTTGGATGTTGTGTAGAAACGGAGTCACCTAGTGCAG” it was 40600 fluorescence intensity (a.u.); in that of “CAGAAAACAATAGTTATATTTAAGATGGGACGAATGGAGTCGGAGTCACCTAGTGCAG”, 53100 fluorescence intensity (a.u.); in that of “GCGCGCGCCACCGCACCCGCGACGCCGACGTGTTCATGACCGGAGTCACCTAGTGCAG”, 5890 fluorescence intensity (a.u.).

In the case of “TATGAAAGTTTTCGATGTGATGTAATGTGATGGAAAGTTACGGAGTCACCTAGTGCAG”, the binding signal was 3140 fluorescence intensity (a.u.). The same measure for “CTGGAGCGGGCGGCCACGGTCACGCCACGTCAGCTTCCATCGGAGTCACCTAGTGCAG”: 42100 fluorescence intensity (a.u.); for “CAGAGTTCCGTTCTGAATTTCTGGTGAGTCATCTGCTGAACGGAGTCACCTAGTGCAG”: 8920 fluorescence intensity (a.u.). The same measure for “GTTTGTTGTCGATACAATCACTAGTTGTGTTTGTTAATTTCGGAGTCACCTAGTGCAG”: 4170 fluorescence intensity (a.u.); for “CGTCGTGCCTACGGGCCGTTCGCGTGTCGTGTCGGCCCAACGGAGTCACCTAGTGCAG”: 3850 fluorescence intensity (a.u.); for “ATATTTAACAACGGATCAAATGATAGGAAAATAATTAATACGGAGTCACCTAGTGCAG”: 4700 fluorescence intensity (a.u.). The same measure for “CTGCGCCATCCACGCCAAGCGCGTCACCATCATGCCCAAGCGGAGTCACCTAGTGCAG”: 6140 fluorescence intensity (a.u.); for “CGCGGTCGACCCACCGTCTGCCACGTCAGCTTGCTGCCCACGGAGTCACCTAGTGCAG”: 25600 fluorescence intensity (a.u.); for “AGTATGCTTTTCTTAACGATGACGTCAGCATACACCTCGGCGGAGTCACCTAGTGCAG”: 45200 fluorescence intensity (a.u.). On to “GTCCCCTGTTGCACTTAGATATTTAACTTTGTTAAGGATTCGGAGTCACCTAGTGCAG”, for which the binding signal is 4820 fluorescence intensity (a.u.). In the case of “TCTCTCTCATCCTTCCAATCGATCTCCTCGACCTGCTATGCGGAGTCACCTAGTGCAG” it was 3440 fluorescence intensity (a.u.). The same measure for “GCACCTCGTTAGGCTTCATGGTCATGGCTCGTCGCTGACGCGGAGTCACCTAGTGCAG”: 6120 fluorescence intensity (a.u.); for “GGCGCTGATGTCATGCTGACGTCAGTGCCTGATTTTGCTCCGGAGTCACCTAGTGCAG”: 56100 fluorescence intensity (a.u.); for “TAAATTTTAATTTTCTGATTGGTATGCCACGTTAGTGAAACGGAGTCACCTAGTGCAG”: 3420 fluorescence intensity (a.u.).
